# Laboratory results from PubChem BioAssay AID1259400 (National Center for Advancing Translational Sciences (NCATS), 2018).
# The whole screen tested about 350,000 compounds, of which about 2,100 (0.6%) were called active. Roughly 1% stayed inconclusive and do not appear here. For the sample, actives were picked, then their nearest neighbours and some compounds at random. Values without a mark were called inactive.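 The calls were made as follows: active = activity change of -60% or lower, but not beyond a set lower limit; inconclusive = change between -60% and -40%, or beyond the set limit; inactive = change above -40%.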
# Biological target: Relaxin receptor 1 (Homo sapiens) (UniProt Q9HBX9)
# Assay: qHTS Assay for Antagonists of the Relaxin Receptor RXFP1
# Conditions: HEK293-RXFP1, relaxin-stimulated cAMP HTRF, 30 min; at 57.5 µM; stronger effect = lower value
# Excerpt: The relaxin hormone is involved in the variety of biological functions in normal tissues and diseases. The role of relaxin is well-established in female reproduction and parturition, mammary gland and endometrial development, maintenance of myometrial quiescence during pregnancy. Relaxin signaling through its G protein-coupled receptor (GPCR) RXFP1 results in ECM remodeling through regulation of collagen deposition, cell invasiveness, proliferation and overall tissue homeostasis. […] Recombinant human relaxin (rhRlx) is currently being tested in clinical trials as a protective agent in congestive heart failure, in treating severe preeclampsia, and as an anti-fibrotic agent in various organs. […] Upon relaxin binding RXFP1 activation leads to the activation of adenylate cyclase (AC) via G?s. cAMP will activate PKA, which phosphorylates many signaling proteins. Thus, detection of cAMP increase is an easy and reliable indication of relaxin receptor activation. To screen for antagonists of the relaxin receptor, a HEK293T cell line stably transfected with RXFP1 was used. RXFP1 activation by relaxin in presence of various concentrations of tested compounds was assayed by changes in cAMP levels as detected with a time-resolved fluorescence energy transfer (TR-FRET) cAMP detection kit.
# For the primary screening, we used HTRF(R) (Homogenous Time-Resolved Fluorescence) cAMP HiRange assay (Cisbio Bioassays, 62AM6PEJ). Presence of cAMP in the cell lysate disrupts binding between the Cryptate-labeled anti-cAMP and d2-labeled cAMP pair, leading to a decrease in TR-FRET signal. The libraries were screened at two doses (57microM and 11microM), followed by a confirmation of the hits at 7-point serial dilution in the range of final concentrations [57microM - 78nM]. Data were normalized to the controls for basal activity (buffer only) and 100% activity (5 nM porcine relaxin). The EC50 values were determined from concentration-response data modeled with the standard Hill equation. NCGC Assay Protocol Summary: HiHEK (Hawaiian HEK293 LGR7 stably transfected with human RXFP1) were grown in the following media: DMEM+10%FBS+Pen/Strep + Geneticin (1mg/ml). For the assay, the cells were seeded in DMEM+Pen/Strep (with no serum & selective antibiotics) at 2,100 cells/ 3microl/well with MultiDrop Combi dispenser (Thermo Scientific, Logan, UT) onto white tissue culture treated solid bottom1536-well plates (Greiner #789173-F) and allowed to attach/recover overnight at 37 degrees C, 5% CO2. Next, 23nl/well of compound solutions in DMSO were transferred into wells with a pintool (Kalypsis, San Diego, CA). […] EC80 (relaxin at 50pM final concentration) was dispensed to the rest of the plate except columns 1&2 which were used as a negative control (EC0, buffer only), 1microl/well also. The cells were stimulated by relaxin in the presence of compounds for 30 minutes at 37 degrees C, 5% CO2. The detection reagents were prepared individually by dilution in Lysis buffer (supplied with the assay kit) just prior to dispensing. 1microl/well of cAMP-d2 and 1microl/well anti-cAMP-Eu3+-Cryptate antibodies were added simultaneously with BioRAPTR FRDtrade mark Workstation (Beckman Coulter). The plates were incubated at ambient temperature for 30 minutes and, then, FRET signal was read on Envision plate reader (PerkinElmer, Waltham, MA), at wavelengths 340nm (excitation), 615nm & 665nm (emission of donor and acceptor channels respectively).
# % is scaled to controls: 0 for no effect and ±100 for the full control effect.
# Sequence of Relaxin receptor 1 (Homo sapiens) (Q9HBX9 whole entry, looked up): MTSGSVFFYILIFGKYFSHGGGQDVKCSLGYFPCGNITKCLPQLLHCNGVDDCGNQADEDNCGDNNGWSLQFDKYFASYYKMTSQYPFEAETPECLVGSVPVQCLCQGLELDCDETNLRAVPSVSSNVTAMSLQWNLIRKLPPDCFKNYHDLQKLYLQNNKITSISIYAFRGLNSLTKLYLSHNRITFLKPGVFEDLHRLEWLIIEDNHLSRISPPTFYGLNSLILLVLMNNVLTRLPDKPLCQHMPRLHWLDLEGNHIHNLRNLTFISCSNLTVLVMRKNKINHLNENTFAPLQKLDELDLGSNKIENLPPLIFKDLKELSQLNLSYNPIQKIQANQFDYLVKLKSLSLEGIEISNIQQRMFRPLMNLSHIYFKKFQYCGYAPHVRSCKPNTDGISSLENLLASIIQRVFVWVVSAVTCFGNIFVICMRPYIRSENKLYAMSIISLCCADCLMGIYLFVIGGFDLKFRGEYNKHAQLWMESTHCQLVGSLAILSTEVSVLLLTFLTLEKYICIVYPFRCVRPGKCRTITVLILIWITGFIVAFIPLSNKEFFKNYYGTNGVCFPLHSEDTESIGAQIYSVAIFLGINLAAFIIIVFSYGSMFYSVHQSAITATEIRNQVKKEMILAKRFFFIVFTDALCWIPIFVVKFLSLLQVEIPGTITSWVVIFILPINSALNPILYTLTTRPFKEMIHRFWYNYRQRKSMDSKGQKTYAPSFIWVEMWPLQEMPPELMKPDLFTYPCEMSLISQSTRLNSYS
row,Structure (SMILES),"activity change, negative = inhibition"
1,CCCCCCCCCCCCn1ccc(=N)cc1,-73.7% (active)
2,CCC1(CC(C)c2ccccc2)C(=O)NC(=O)NC1=O (stereo not given),-60.5% (active)
3,COc1ccc(C2C=C(C)Oc3c2c(=O)oc2ccccc32)cc1OC (stereo not given),-2.25%
4,CCCOC(=O)c1cncn1C(C)c1ccccc1 (stereo not given),12.5%
5,Cc1ncoc1C(=O)NCC1=C(c2cccc3ccccc23)C[C@@H]2CC[C@H]1N2Cc1ccco1,-0.31%
6,O=C1NC(=O)N(c2ccccc2)C(=O)/C1=C/c1ccc([N+](=O)[O-])s1,-11.7%
7,O=c1c2ccccc2nc(CBr)n1-c1ccc(Cl)cc1,8.62%
8,CO[C@]12CC[C@@]3(C[C@@H]1[C@](C)(O)C(C)(C)C)[C@@H]1Cc4ccc(O)c5c4[C@@]3(CCN1CC1CC1)[C@H]2O5,-34%
9,COc1cccc(N2C(=O)NC(=O)/C(=C\c3cn(C)c4ccccc34)C2=O)c1,1.09%
10,O=C1NC(=O)N(Cc2ccco2)C(=O)/C1=C\c1ccc(-c2ccc(F)cc2)o1,-116% (active)
11,Cc1cccc(N2C(=O)NC(=O)/C(=C\c3cnn(-c4ccccc4)c3)C2=O)c1,-97.1% (active)
12,O=C1NC(=O)C(CCOc2ccccc2)(CCc2ccccc2)C(=O)N1,1.73%
13,CC(c1ccccc1)(c1ccccc1)c1ccncc1,-80.6% (active)
14,Cc1cc(/C=C2/C(=O)NC(=O)N(Cc3ccco3)C2=O)c(C)n1-c1ccc(C(=O)O)cc1,7.49%
15,CCCCC1C(=O)NC(=O)N(C2CCCCC2)C1=O (stereo not given),-10.8%
16,COC(=O)C1=C(c2ccc(OCc3ccccc3)cc2)C[C@@H]2CC[C@H]1N2C(=O)NCc1ccc(Cl)cc1,-0.858%
17,O=C1NC(=O)N(Cc2ccco2)C(=O)/C1=C\c1cccn1CCOc1ccccc1,2.7%
18,CC1=C(C(=O)O)N2C(=O)[C@@H](N)[C@H]2SC1,7.08%
19,CC1N=C(N)OC1c1ccccc1 (stereo not given),7.33%
20,C[C@H]1CN([C@@H](C)CO)C(=O)CCCn2nncc2CO[C@H]1CN(C)C(=O)Oc1cccc2ccccc12,3.41%
21,O=C1NC(=O)C(Cc2ccccc2)C(=O)N1,13.2%
22,c1cc2c(c(NC3=NCCCS3)c1)CCCC2,4.47%
23,O=S(=O)(O)C(F)(F)C(F)(F)C(F)(F)C(F)(F)F,19.3%
24,C[C@H]1CN([C@@H](C)CO)C(=O)CCCn2nncc2CO[C@H]1CN(C)C(=O)Oc1ccccc1,-9.78%
25,CC(=CCOc1ccc2ccc(=O)oc2c1)C1=CC(=O)C(C)(C)O1,1.36%
